Among the data in PubChem BioAssay (NCATS) are Potency values, retold here.

SMILES strings stand for the structures. Results filed as inconclusive are left out. Where a call stands in place of a potency, no number is given. Calls of active or inactive are those of the source. Calls follow the shape of the dose curve; as a rule, active = well fitted curve in the direction sought with a large enough effect; inconclusive = small, poorly fitted or top-dose-only effect, or another doubt; inactive = no such curve, though single readings can be large; an effect the other way counts as inactive or inconclusive.

The target in assay [1] is Aldehyde dehydrogenase, mitochondrial (Homo sapiens) (UniProt P05091). The assay is described as follows: qHTS for Inhibitors of the Aldehyde Dehydrogenase Family (ALDH2) Primary screen (AID 2061308). Also: nearly all actives have a fitted effect of over 55% in size. The note with it: ALDH2 enzyme inhibition qHTS, 1536-well; series mostly up to 56 µM. A general note: In qHTS, concentration-response curves come from the screen itself.
Assay [2] has as its target Retinaldehyde dehydrogenase 3 (Homo sapiens) (UniProt P47895). The assay is described as follows: qHTS for Inhibitors of the Aldehyde Dehydrogenase Family (ALDH1A3) Primary screen (AID 2061315). The note with it: ALDH inhibition qHTS; series mostly up to 56 µM.

Consider `CCC12CCCN3CCc4c(n(c5ccccc45)C(O)C1)C32` (stereo unspecified), for which the Potency entry in assay [1] and in assay [2] was “inactive” each time.
On to `O=C(Cn1ncccc1=O)NCCc1ccccc1`, for which the Potency entry in assay [1] and in assay [2] was “inactive” in each case.
As to `O=C(/C=C/c1ccccc1)OCC1=CC[C@@H]2C(C(=O)O)=CO[C@@H](O[C@@H]3O[C@H](CO)[C@@H](O)[C@H](O)[C@H]3O)[C@H]12`, the Potency entry in assay [1] and in assay [2] was “inactive” in each case.
For the compound `CCOC(=O)CCCC(=O)Nc1ncnc2c1C(c1ccccc1)c1c(ccc3ccccc13)O2` (stereo unspecified), the Potency result in assay [1] and in assay [2] was “inactive” each time.
Consider `CCN1CCN(Cc2ccc(C(=O)Nc3ccc(C)c(Oc4ccc5c(c4)CC(=O)N5)c3)cc2C(F)(F)F)CC1`, for which the Potency result in assay [1] and in assay [2] was “inactive” in each case.
On to `O=C1Nc2ccccc2C1Cc1cc(Cl)c(O)c(Cl)c1` (stereo unspecified), for which the Potency result in assay [1] and in assay [2] was “inactive” each time.
Regarding `COc1ccc(C2=Nn3c(nnc3-c3ccccc3F)SC2)cc1OC1CCCC1`, the Potency result in assay [1] and in assay [2] was “inactive” in each case.
On to `O=S(=O)(c1ccc2c(c1)OCCO2)N1CCN(S(=O)(=O)c2ccc3nc(Cl)c(Cl)nc3c2)CC1`, for which the Potency entry in assay [1] and in assay [2] was “inactive” in each case.
`O=C(c1ccccc1)N1CCN(c2nc(-c3cccs3)nc3ccccc23)CC1`: the Potency entry in assay [1] and in assay [2] was “inactive” in each case.
`Cc1cn2c(-c3cn[nH]c3)cnc2c(Nc2ccc(C(=O)N3CCNCC3)cc2F)n1`: the Potency entry in assay [1] and in assay [2] was “inactive” throughout.
In the case of `O=C(NCCc1nc2ccccc2n1CCOc1ccc(F)cc1)C1CCCCC1`, the Potency entry in assay [1] and in assay [2] was “inactive” throughout.
For `C#CCOc1ccc(C(C)=O)cc1-c1nnc2n1N=C(c1ccc(OC)c(OC)c1)CS2`, the Potency result in assay [1] and in assay [2] was “inactive” each time.
As to `O=C(OCC#CCSc1nnc(-c2cccc3ccccc23)o1)c1ccc(F)nc1`, the Potency result in assay [1] and in assay [2] was “inactive” in each case.
For the compound `Cc1ccc(S(=O)(=O)Nc2ccc(Br)cc2C(=O)Nc2nc(-c3ccccc3)cs2)cc1`, the Potency entry in assay [1] and in assay [2] was “inactive” each time.
Take `C=C1C(=O)O[C@@H]2C[C@@]3(C)CCCC(=C)[C@]3(O)C[C@H]12`: the Potency result in assay [1] and in assay [2] was “inactive” throughout.
On to `Cc1cccc(CNc2nc(-c3ccccc3C(F)(F)F)nc3ccccc23)c1`, for which the Potency entry in assay [1] and in assay [2] was “inactive” each time.
Turning to `O=c1c2ccc([N+](=O)[O-])cc2nc2sc(Nc3ccc4c(c3)CCC4)nn12`, the Potency result in assay [1] and in assay [2] was “inactive” in each case.
On to `COC(=O)c1ccc(OC(C)=O)c2ncccc12`, for which the Potency entry in assay [1] and in assay [2] was “inactive” throughout.
For the compound `O=C1Nc2cccc(Cl)c2/C1=C\c1cc(Cl)c(O)c(Cl)c1`, the Potency entry in assay [1] and in assay [2] was “inactive” throughout.
Consider `COc1ccc(C2=Nn3c(nnc3-c3ccccc3Cl)SC2)cc1OC1CCOC1` (stereo unspecified), for which the Potency entry in assay [1] and in assay [2] was “inactive” throughout.
In the case of `O=S(=O)(c1ccc(O)c2ncccc12)N1CCCCC1`, the Potency result in assay [1] and in assay [2] was “inactive” throughout.
For the compound `CCOc1ccc(C(=O)Oc2ccc(-c3nc4ccccc4[nH]3)cc2)cc1Cl`, the Potency result in assay [1] and in assay [2] was “inactive” throughout.
In the case of `Cc1cc(C)nc(NC(=S)N2CCN(Cc3cccc4ccccc34)CC2)c1`, the Potency result in assay [1] and in assay [2] was “inactive” each time.
Consider `O=C1Nc2ccccc2/C1=C\c1ccc(O)cc1`, for which the Potency result in assay [1] and in assay [2] was “inactive” in each case.
For `O=C(Nc1nc(-c2ccccc2)cs1)c1ccncc1NS(=O)(=O)c1cccc(Cl)c1`, the Potency entry in assay [1] and in assay [2] was “inactive” each time.
In the case of `Cc1cnc(-c2ccccc2C(C)C)nc1NCc1cccs1`, the Potency entry in assay [1] and in assay [2] was “inactive” each time.
Regarding `COc1cc(O)c(C(CC(=O)N2CCCC(C(=O)c3ccccc3)C2)c2ccc3c(c2)OCO3)c(OC)c1` (stereo unspecified), the Potency entry in assay [1] and in assay [2] was “inactive” throughout.
`COc1ccc(CNC(=O)c2nc(S(=O)(=O)Cc3ccccc3)ncc2Cl)cc1`: the Potency entry in assay [1] and in assay [2] was “inactive” each time.
`O=C1c2ccccc2C(=O)N1c1cccc(O)c1`: the Potency entry in assay [1] and in assay [2] was “inactive” in each case.
Regarding `O=C(NCCc1nc2ccccc2n1CCOc1cccc([N+](=O)[O-])c1)C1CCCCC1`, the Potency entry in assay [1] and in assay [2] was “inactive” each time.
On to `CCOC(=O)c1ccoc1-c1ccc2ncnc(N(C)Cc3sccc3C)c2c1`, for which the Potency result in assay [1] and in assay [2] was “inactive” throughout.
`COc1ccc(OC)c(-c2nnc(NC(=O)Nc3ccc4ccccc4c3)s2)c1`: the Potency result in assay [1] and in assay [2] was “inactive” in each case.
On to `COc1ccc(-c2nnc3n2N=C(c2c(OC)cccc2OC)CS3)cc1OC`, for which the Potency result in assay [1] and in assay [2] was “inactive” throughout.
